This is a sample that favours compounds with a hit; in the whole collection about 2% have one here.
GSTO1 inh – inhibitors of recombinant GSTO1, primary screen, counter-screen for RBBP9 inhibitor project, biochemical, fluorescence polarization. activity-based probe fluorescence polarization. Glutathione S-transferase omega-1 (Homo sapiens), P78417. inhibition, % at 5.96 µM. AID 1974, 2009. hit rate 1.1% among 300,000;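 active means inhibition above the campaign mean inhibition plus 3 SD, cut at about 35% in these data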;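 further: 0% = GSTO1-1 with DMSO and 100% = wells lacking GSTO1-1 enzyme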
Target sequence (P78417 whole entry, looked up): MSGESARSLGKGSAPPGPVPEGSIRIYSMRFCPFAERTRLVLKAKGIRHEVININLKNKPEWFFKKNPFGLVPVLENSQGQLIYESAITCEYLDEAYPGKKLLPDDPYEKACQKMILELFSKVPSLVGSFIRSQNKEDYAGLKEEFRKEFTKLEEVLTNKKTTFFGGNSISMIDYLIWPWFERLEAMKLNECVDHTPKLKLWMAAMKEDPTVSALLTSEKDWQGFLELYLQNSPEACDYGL
PREPL inhibitor – PREPL enzyme inhibitors, primary screen, biochemical, fluorescence polarization. Prolyl endopeptidase-like (Homo sapiens), Q4J6C6. recombinant PREPL, fluorescence polarization activity-based probe. inhibition, % at 5.96 µM. hit rate 0.68% among 320,000;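 further: 0% = enzyme with DMSO and 100% = wells lacking enzyme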
LYPLA2 counter – LYPLA2 inhibitors, primary screen, counter-screen for PME1 inhibitor project, biochemical, fluorescence polarization, FP-Rh probe ABPP. Acyl-protein thioesterase 2 (Homo sapiens), O95372. recombinant LYPLA2. inhibition, % at 5.9 µM. hit rate 0.38% among 320,000;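 active means inhibition above the screen-wide mean plus 3 SD, limit set per campaign, cut at about 26% in these data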;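 further: 0% = LYPLA2 with DMSO and 100% = wells lacking LYPLA2 enzyme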
Target sequence (O95372 whole entry, looked up): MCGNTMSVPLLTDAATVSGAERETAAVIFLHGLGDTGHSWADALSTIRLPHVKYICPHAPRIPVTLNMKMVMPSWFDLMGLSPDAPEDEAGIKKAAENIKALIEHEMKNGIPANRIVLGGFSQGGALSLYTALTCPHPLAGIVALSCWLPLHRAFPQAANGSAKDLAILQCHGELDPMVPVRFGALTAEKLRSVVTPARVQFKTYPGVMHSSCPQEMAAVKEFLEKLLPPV
LYPLA1 inh – LYPLA1 inhibitors, primary screen, counter-screen for PME1 inhibitor project, biochemical, fluorescence polarization, FP-Rh probe ABPP | recombinant LYPLA1 | inhibition, % at 5.9 µM | hit rate 0.16% among 320,000 | AID 2174, 2009;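 active means inhibition above the mean of all tested compounds plus 3 SD, set per campaign, cut at about 14% in these data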;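 further: inhibitors block serine hydrolase probe labeling of LYPLA1 so polarization falls; 0% = enzyme with DMSO and 100% = wells lacking LYPLA1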
PME-1 inh – PME-1 inhibitors via competitive probe labeling, primary screen, biochemical, fluorescence polarization, FP-Rh probe, HTS; Protein phosphatase methylesterase 1 (Homo sapiens), Q9Y570; recombinant PME-1; inhibition, % at 5.9 µM; hit rate 0.53% among 320,000;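 active means inhibition above the campaign mean of all compounds plus 3 SD, cut at about 26% in these data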;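 further: competitive labeling of PME-1 active site by serine hydrolase directed probe; 0% = PME-1 with DMSO and 100% = wells lacking PME-1 enzyme; inhibitors block probe labeling so polarization falls and inhibition rises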
Fam108B inh – mouse Fam108B serine hydrolase inhibitors, primary screen, counter-screen for RBBP9 inhibitor project, biochemical, fluorescence polarization | recombinant Fam108B, FP-Rh probe fluorescence polarization | inhibition, % at 9.51 µM | hit rate 0.33% among 300,000 | AID 1947, 2009;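 active means inhibition above the screen mean inhibition plus 3 SD, computed separately per campaign, cut at about 18% in these data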;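 further: inhibitors lower polarization as less probe binds the enzyme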
PREPL confirm – human PREPL enzyme inhibitors, confirmation, biochemical, fluorescence polarization. hit rate 67% among 2,000. recombinant PREPL, fluorescence polarization activity probe. inhibition, % at 5.96 µM. shares compounds with PREPL inhibitor. AID 2803, 2010;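 further: 0% = protein with DMSO and 100% = wells lacking protein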
Numbers without * were called inactive; i = inactive; · = no result shown. Unless noted, no stated cut-off is given here; in the data, active means inhibition above about 43%; inactive means the rest.

SMILES	GSTO1 inh	PREPL inhibitor	LYPLA2 counter	LYPLA1 inh	PME-1 inh	Fam108B inh	PREPL confirm
Cn1cccc1Cc1nnc(SCC(=O)N2CCN(c3ccccc3)CC2)n1-c1ccc(F)cc1	-5	49*	0	-3	-1	3	37
c1cncc(CNc2ccc3c(c2)OCO3)c1	9	44*	-8	-1	8	3	52*
Cc1nn(-c2ccccc2)c(C)c1C(=O)OC(C)C(=O)NC1CCCCC1 (centres undefined)	·	19	·	·	·	·	·
Cc1cc(C(=O)OCC(=O)N2CCC(c3ccccc3)=N2)ccc1[N+](=O)[O-]	-5	5	1	-2	0	5	·
Cc1ccc(S(=O)(=O)N2CCCC(c3nc4c(nnn4Cc4ccc5c(c4)OCCO5)c(=O)[nH]3)C2)cc1 (centres undefined)	-1	-3	1	-1	13	-7	·
COC(=O)c1ccccc1-c1ccc(/C=N/NC(=O)c2cc3ccccc3o2)o1	-13	15	-14	-18	-10	-3	·
O=C(O)c1cc(O)c2c(c1)[C@@H]([C@H]1c3cc(C(=O)O)cc(O)c3C(=O)c3c(O[C@@H]4O[C@H](CO)[C@@H](O)[C@H](O)[C@H]4O)cccc31)c1cccc(O[C@@H]3O[C@H](CO)[C@@H](O)[C@H](O)[C@H]3O)c1C2=O	·	96*	·	·	·	·	42
Cc1ccccc1-n1c(C)nnc1SCC(=O)N1CCc2ccccc2C1	1	16	2	-6	-1	3	·
CC(C)=C1SC(N2CCN(c3ccc(C)cc3)CC2)=NC1=O	4	50*	6	0	-1	1	45*
CCCCn1c(N)c(N(Cc2ccccc2OC)C(=O)C(C)C)c(=O)[nH]c1=O	-2	12	-2	4	-3	0	·
Oc1c(CN2CCCCC2)cc(COCc2ccccc2)c2cccnc12	-1	56*	-4	-5	-4	-2	84*
C#CCOCCOCCOCCNc1nc(N2CCN(C(=O)[C@H](Cc3cc4ccccc4[nH]3)n3cc([C@@H](N)C(C)CC)nn3)CC2)nc(N2CCN(C(=O)[C@H](CCCCN)n3cc([C@@H](N)CC(C)C)nn3)CC2)n1 (some centres undefined)	6	46*	-1	0	0	2	50*
Cc1[nH][nH]c(=O)c1N=Nc1ccc(S(N)(=O)=O)cc1	9	3	-1	1	3	-3	·
O=C(N/N=C/c1cccc(O)c1)c1ccccc1O	15	20	3	-3	-6	2	·
C=CCn1c(SCC(=O)OCC)nc2cc(C(=O)NCc3ccco3)ccc2c1=O	5	11	-13	-8	2	-1	·
Cc1ccc2c(c1)C1C=CCC1C(C(=O)NCCCN1CCOCC1)N2 (centres undefined)	18	18	0	0	-3	1	·
COc1ccc(N2CCN(C(=O)Cc3ccc(C)cc3)CC2)cc1	-1	2	-3	0	-4	2	·
CCN(CC)C(=O)CCCc1c[nH]c2ccccc12	-1	0	-3	0	-4	-1	·
O=C(/C=C/Nc1ccccc1)c1ccccc1	3	11	1	5	9	5	·
Cc1ccc(/C=C/C(=O)Nc2ccc(N(C)C)cc2)o1	4	48*	-3	-1	0	0	42
O=C(CCS(=O)(=O)c1cccs1)Nc1ccc(C(=O)NC2CCN(Cc3ccccc3)CC2)cc1	0	-7	1	-1	5	-3	·
COc1ccc(NC(=O)c2ccc(-c3ccc(-c4noc(C)n4)cc3C)cc2)cc1N1CCN(C)CC1	3	76*	2	3	7	6	60*
C[C@H](CO)N1C[C@H](C)[C@@H](CN(C)Cc2ccncc2)Oc2c(NS(=O)(=O)c3ccc(F)cc3)cccc2C1=O	·	16	·	·	·	·	·
Oc1ccc(C2=Nn3c(nnc3-c3ccco3)SC2)cc1O	-11	44*	10	-3	-2	16	32
Nc1nn(-c2ccccc2)c(N)c1N=Nc1cccc(F)c1	2	65*	5	2	12	-2	60*
SMILES	GSTO1 inh	PREPL inhibitor	LYPLA2 counter	LYPLA1 inh	PME-1 inh	Fam108B inh	PREPL confirm
CCN1CCc2nc3sc(C(=O)N4CCc5ccccc5C4)c(N)c3cc2C1	5	65*	7	0	7	-1	48*
O=C(Nc1ccc(N2CCN(C(=O)c3ccccc3)CC2)cc1)c1ccc2c(c1)OCCO2	-12	19	-1	-4	2	1	·
CCN1C(=O)/C(=C2/Sc3ccccc3N2CC)S/C1=N\c1ncn[nH]1	-3	48*	3	10	34*	14	33
COc1cc(C(=O)NCCNC(=O)C2CCCNC2=O)cc(OC)c1OC (centres undefined)	5	-3	-3	0	-1	-1	·
Cc1ccc2c(c1)c1c3n2CCCNC3CCC1 (centres undefined)	-4	45*	-2	2	-4	-2	44*
COc1ccc(OC)c(NC(=O)CSc2nc(=O)n(Cc3ccccn3)c3c2CCC3)c1	11	1	0	-4	-2	1	·
Cc1ccc(C(=O)NCCNc2ccc([N+](=O)[O-])cc2C(F)(F)F)cc1	13	-6	8	-3	8	-1	·
N#CCCN(C(=O)COC(=O)CSc1ccc(Cl)cc1)c1ccccc1	·	50*	·	·	·	·	39
CC[C@@H](C)[C@@H]1CN([C@@H](C)CN2CCC[C@H]2CN2C(N)=NC[C@H]2CC(C)C)C(=N)N1CCCC1CCCC1	·	41	·	·	·	·	·
CCOc1ccc(/C=N/Nc2ccc(Cl)nn2)c(O)c1	25	-12	0	-6	1	-1	·

Screening data: PubChem, The Scripps Research Institute Molecular Screening Center
